Assay [1] concerns the target Tyrosine-protein kinase SYK (Homo sapiens) (UniProt P43405). Particulars: at 10 µM.
The target of assay [2] is T1, Mitogen-activated protein kinase kinase kinase 7 (Homo sapiens) (UniProt O43318).
T1 sequence (whole entry): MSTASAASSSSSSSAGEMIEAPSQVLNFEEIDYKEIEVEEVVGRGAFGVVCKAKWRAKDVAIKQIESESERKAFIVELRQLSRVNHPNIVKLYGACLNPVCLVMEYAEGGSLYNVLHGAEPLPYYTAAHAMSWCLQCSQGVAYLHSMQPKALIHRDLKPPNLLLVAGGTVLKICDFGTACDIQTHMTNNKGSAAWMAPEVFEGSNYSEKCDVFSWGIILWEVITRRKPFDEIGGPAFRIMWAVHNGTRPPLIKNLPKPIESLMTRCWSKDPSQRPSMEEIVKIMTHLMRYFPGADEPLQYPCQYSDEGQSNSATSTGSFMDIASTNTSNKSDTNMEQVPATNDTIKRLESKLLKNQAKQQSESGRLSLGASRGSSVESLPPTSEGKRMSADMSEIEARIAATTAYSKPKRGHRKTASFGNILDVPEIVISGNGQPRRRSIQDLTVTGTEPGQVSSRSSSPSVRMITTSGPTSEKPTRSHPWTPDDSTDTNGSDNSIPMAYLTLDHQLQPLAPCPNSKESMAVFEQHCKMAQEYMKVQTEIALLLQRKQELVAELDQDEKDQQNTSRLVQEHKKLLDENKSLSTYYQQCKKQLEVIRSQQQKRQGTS
Particulars: at 1 µM.

Assay [3] concerns the target T1, Mitogen-activated protein kinase kinase kinase 7 (Homo sapiens). The settings on record: at 10 µM.
Assay [4] deals with T2, Serine/threonine-protein kinase TAO1 (Homo sapiens) (UniProt Q7L7X3).
T2 sequence (whole entry): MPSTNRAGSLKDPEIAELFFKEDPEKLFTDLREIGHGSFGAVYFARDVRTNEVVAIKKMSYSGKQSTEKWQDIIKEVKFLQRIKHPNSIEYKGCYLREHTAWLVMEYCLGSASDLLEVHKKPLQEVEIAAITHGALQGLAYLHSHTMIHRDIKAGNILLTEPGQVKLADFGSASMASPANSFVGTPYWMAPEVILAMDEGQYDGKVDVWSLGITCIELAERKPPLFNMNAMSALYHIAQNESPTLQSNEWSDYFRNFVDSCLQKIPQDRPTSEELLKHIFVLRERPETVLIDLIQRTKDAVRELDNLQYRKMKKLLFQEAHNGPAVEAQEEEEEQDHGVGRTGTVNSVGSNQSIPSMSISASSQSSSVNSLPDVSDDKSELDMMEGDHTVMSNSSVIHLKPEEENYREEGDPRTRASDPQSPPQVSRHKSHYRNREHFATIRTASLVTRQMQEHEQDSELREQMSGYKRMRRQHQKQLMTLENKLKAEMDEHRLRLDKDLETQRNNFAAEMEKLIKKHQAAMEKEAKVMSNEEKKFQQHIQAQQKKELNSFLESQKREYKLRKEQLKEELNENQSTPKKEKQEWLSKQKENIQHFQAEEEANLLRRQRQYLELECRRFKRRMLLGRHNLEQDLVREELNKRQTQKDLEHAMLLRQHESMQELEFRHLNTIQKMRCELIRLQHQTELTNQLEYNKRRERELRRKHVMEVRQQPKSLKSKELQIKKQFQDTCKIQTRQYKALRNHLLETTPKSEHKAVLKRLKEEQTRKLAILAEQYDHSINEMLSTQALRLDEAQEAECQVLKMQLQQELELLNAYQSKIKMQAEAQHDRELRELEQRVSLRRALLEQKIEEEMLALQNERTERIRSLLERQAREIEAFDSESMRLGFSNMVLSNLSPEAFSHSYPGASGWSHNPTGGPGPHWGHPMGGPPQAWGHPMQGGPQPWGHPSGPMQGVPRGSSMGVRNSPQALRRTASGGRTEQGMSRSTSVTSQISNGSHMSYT
Particulars: at 1 µM.

Assay [5] concerns the target T2, Serine/threonine-protein kinase TAO1 (Homo sapiens). The settings on record: at 10 µM.
Assay [6] has as its target T3, Serine/threonine-protein kinase TAO3 (Homo sapiens) (UniProt Q9H2K8).
T3 sequence (whole entry): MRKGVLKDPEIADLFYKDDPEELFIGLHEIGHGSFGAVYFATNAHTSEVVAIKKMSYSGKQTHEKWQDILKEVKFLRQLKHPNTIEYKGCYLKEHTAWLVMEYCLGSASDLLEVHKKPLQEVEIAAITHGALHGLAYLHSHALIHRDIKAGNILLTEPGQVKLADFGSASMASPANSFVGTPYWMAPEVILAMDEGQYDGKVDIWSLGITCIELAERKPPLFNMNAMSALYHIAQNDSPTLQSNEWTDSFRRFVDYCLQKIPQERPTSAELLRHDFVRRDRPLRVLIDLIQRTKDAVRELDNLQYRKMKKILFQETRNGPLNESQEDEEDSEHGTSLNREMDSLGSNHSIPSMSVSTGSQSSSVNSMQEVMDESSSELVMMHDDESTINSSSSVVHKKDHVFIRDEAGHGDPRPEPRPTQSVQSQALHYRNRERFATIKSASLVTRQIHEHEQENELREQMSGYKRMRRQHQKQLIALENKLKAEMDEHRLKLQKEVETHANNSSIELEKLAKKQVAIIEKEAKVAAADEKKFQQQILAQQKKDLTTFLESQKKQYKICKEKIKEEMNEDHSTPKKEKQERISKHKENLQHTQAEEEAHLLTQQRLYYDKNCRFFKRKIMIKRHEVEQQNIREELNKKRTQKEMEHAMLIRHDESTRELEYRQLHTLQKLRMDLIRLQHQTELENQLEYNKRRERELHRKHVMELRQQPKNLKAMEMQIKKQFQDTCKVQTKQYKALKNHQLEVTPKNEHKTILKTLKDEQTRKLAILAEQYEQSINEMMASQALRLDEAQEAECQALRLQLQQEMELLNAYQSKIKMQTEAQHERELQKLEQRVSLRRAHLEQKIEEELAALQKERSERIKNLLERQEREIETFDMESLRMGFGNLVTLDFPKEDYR
The settings on record: at 1 µM.

Assay [7] concerns the target T3, Serine/threonine-protein kinase TAO3 (Homo sapiens). Particulars: at 10 µM.
Assay [8] addresses T4, Serine/threonine-protein kinase TBK1 (Homo sapiens) (UniProt Q9UHD2).
T4 sequence (whole entry): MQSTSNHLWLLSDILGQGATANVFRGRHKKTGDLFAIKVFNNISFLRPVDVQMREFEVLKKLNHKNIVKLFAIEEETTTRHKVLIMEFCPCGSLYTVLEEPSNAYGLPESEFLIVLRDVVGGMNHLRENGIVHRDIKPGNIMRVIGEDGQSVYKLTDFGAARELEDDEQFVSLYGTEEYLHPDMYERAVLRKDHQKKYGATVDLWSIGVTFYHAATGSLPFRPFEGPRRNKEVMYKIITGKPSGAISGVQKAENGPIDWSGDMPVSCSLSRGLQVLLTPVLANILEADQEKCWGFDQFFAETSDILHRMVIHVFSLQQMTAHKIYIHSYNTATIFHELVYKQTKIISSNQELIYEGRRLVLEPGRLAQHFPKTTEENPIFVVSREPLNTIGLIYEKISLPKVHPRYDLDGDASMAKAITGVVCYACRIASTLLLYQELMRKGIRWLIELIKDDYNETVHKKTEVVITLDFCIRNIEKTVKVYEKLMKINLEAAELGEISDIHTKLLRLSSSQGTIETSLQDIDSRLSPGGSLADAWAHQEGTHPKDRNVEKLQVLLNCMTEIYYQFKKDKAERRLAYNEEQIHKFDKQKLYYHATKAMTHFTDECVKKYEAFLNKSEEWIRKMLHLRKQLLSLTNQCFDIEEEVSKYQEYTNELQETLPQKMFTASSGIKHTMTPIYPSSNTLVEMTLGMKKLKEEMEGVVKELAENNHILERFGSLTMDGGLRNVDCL
Particulars: at 1 µM.

Assay [9] deals with T4, Serine/threonine-protein kinase TBK1 (Homo sapiens). Particulars: at 10 µM.
In assay [10] the target is Insulin-like growth factor 1 receptor (Homo sapiens) (UniProt P08069). The settings on record: at 1 µM.
Assay [11] has the same target. Particulars: at 10 µM.
Assay [12] has as its target T5, Inhibitor of nuclear factor kappa-B kinase subunit alpha (Homo sapiens) (UniProt O15111).
T5 sequence (whole entry): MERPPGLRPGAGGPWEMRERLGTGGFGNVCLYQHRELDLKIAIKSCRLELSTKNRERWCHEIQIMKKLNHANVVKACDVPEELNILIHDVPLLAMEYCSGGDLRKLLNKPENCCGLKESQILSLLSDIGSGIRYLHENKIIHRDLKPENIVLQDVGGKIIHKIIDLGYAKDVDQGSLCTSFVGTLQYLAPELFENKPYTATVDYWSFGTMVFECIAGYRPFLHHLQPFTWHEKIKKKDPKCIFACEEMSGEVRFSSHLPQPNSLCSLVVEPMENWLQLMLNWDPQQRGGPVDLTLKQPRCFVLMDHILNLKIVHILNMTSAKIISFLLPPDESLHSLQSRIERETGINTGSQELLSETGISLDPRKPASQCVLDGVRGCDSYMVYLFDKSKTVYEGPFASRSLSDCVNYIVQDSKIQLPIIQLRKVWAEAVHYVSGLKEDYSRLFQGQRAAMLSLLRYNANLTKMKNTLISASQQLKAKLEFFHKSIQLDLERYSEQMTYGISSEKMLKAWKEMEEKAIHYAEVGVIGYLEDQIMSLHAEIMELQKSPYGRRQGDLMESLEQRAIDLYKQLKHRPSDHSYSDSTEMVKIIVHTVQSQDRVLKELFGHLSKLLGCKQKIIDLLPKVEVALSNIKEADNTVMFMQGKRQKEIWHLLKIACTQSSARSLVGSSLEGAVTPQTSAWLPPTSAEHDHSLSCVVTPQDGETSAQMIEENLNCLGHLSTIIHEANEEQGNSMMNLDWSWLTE
Particulars: at 10 µM.

In assay [13] the target is T6, Inhibitor of nuclear factor kappa-B kinase subunit beta (Homo sapiens) (UniProt O14920).
T6 sequence (whole entry): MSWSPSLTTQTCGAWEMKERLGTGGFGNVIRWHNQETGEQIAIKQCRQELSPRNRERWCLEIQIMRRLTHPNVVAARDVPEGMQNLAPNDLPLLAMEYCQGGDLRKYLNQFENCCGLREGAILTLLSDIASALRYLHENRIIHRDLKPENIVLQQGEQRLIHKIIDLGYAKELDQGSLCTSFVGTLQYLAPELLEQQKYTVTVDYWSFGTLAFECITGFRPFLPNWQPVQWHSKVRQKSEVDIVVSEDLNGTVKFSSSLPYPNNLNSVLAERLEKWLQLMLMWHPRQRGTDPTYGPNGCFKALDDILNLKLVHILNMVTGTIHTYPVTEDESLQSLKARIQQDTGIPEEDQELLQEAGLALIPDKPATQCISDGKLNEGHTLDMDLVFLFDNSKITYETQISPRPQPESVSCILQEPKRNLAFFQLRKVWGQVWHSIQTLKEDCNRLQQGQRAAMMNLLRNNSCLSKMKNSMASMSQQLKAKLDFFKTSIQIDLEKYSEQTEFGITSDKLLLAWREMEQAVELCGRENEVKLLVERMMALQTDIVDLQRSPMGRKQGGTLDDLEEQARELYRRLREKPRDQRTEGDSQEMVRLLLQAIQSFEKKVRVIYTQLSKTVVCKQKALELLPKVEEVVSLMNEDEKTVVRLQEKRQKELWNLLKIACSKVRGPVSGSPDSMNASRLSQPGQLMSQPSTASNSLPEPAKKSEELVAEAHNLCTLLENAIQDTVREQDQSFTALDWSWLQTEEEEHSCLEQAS
The settings on record: at 1 µM.

Assay [14] concerns the target Insulin receptor (Homo sapiens) (UniProt P06213). Particulars: at 1 µM.

Insulin-like growth factor 1 receptor (Homo sapiens), sequence (P08069 31-736 limits assumed): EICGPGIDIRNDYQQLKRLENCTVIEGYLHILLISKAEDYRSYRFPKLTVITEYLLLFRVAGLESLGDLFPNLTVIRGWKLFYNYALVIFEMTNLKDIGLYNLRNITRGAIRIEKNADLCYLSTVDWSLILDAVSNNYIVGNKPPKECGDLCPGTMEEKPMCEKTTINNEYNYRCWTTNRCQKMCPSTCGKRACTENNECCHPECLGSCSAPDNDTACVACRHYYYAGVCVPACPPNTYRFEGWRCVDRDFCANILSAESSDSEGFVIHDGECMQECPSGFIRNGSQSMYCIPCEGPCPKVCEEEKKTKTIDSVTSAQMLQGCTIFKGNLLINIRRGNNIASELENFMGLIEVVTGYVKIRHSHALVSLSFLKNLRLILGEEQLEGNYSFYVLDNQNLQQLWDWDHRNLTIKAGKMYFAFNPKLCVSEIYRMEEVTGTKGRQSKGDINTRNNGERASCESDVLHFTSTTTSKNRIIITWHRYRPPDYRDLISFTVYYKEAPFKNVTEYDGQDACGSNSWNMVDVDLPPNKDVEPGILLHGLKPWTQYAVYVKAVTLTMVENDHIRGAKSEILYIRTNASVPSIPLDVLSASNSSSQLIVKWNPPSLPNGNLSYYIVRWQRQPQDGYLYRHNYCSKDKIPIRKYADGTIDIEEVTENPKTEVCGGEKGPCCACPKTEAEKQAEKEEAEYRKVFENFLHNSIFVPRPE
Insulin-like growth factor 1 receptor (Homo sapiens), sequence (P08069 741-1367 limits assumed): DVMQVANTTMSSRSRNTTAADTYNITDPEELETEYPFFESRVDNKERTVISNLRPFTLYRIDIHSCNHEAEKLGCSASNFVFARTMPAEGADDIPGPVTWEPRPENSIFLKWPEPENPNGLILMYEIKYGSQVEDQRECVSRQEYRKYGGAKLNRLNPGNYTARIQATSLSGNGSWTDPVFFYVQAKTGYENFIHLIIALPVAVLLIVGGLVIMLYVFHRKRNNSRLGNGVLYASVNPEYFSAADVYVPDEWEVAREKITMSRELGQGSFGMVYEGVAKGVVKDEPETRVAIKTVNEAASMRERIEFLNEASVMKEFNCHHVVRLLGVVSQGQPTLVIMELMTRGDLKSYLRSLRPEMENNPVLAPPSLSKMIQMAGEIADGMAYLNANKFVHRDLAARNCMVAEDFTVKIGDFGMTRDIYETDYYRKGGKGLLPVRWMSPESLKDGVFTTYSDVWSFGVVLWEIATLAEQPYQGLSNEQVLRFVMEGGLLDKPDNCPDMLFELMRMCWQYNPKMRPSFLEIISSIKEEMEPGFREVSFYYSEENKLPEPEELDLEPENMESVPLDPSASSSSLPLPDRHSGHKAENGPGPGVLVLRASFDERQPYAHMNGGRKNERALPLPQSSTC
Insulin receptor (Homo sapiens), sequence (P06213 28-758 limits assumed): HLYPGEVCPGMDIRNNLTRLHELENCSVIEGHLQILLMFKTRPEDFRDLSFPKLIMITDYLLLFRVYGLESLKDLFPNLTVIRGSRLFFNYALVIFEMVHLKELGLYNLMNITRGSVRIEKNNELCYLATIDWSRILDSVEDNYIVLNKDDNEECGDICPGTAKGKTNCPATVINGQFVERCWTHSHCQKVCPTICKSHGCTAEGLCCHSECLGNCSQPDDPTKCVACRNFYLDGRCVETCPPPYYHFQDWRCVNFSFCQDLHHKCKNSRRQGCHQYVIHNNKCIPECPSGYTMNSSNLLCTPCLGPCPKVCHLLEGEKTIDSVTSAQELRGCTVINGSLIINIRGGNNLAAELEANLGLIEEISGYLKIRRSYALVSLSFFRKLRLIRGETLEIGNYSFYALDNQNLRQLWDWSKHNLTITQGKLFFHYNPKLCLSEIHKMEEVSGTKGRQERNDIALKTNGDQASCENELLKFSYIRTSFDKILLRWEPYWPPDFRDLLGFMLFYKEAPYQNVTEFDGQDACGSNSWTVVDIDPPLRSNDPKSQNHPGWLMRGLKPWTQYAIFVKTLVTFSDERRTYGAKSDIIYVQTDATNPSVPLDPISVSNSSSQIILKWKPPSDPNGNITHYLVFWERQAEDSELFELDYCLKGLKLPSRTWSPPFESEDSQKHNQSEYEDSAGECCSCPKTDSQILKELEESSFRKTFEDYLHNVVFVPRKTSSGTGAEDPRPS
Insulin receptor (Homo sapiens), sequence (P06213 763-1382 limits assumed): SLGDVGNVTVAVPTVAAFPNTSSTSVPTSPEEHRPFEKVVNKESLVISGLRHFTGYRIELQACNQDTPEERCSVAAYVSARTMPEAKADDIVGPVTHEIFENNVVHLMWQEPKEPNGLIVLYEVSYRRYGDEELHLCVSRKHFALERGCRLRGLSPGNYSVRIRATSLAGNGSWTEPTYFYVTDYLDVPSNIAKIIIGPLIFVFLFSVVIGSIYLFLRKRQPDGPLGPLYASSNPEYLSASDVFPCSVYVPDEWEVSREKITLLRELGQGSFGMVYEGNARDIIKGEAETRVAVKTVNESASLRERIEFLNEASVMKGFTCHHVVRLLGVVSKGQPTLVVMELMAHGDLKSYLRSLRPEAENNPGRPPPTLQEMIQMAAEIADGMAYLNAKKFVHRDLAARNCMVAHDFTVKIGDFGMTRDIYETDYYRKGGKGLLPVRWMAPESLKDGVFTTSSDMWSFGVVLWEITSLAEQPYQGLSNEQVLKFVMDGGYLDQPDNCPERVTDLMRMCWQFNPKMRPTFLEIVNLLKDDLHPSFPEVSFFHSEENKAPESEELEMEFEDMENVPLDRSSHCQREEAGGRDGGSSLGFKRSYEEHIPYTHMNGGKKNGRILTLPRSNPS

Turning to `CCN(CC)CCNC(=O)c1c(C)[nH]c(/C=C2\C(=O)Nc3ccc(Cl)cc32)c1C`, the residual activity in [1] is 33%; in assay [2], 4%; in assay [3], -3%; in [4], 71%; in assay [5], 18%; in assay [6], 79%. Besides, the residual activity in assay [7] stood at 24%; in assay [8], 15%; in assay [9] it was 1%; in assay [10], 30%; in assay [11] it was 3%; in assay [12], 65%. Also, the residual activity in assay [13] came to 98%; in [14], 32%.

The record behind these values is ChEMBL document CHEMBL2218924, “A broad activity screen in support of a chemogenomic map for kinase signalling research and drug discovery” (Biochem J, 2013).
